CHX counter = Cycloheximide Counterscreen for Small Molecule Inhibitors of Shiga Toxin | cell reporter, cycloheximide protein synthesis inhibition counterscreen | max response, % | AID 2314, 2010 | actives 12% (n = 300,000); in the data active means max response mostly above about 13%, no sharp cut-off; inactive means mostly below about 14%; further: read at 38.3 µM for the half of the compounds with a filed dose; 0% is about no effect
Pf growth 96h = Primary qHTS for delayed death inhibitors of the malarial parasite plastid, 96 hour incubation | AID 504834, 2011 | Potency, µM (top dose mostly 28.7 µM), inactives show at the top dose activity change, negative = inhibition, most hits filed as inhibitors | P. falciparum luciferase reporter growth, 96 h | actives 6.9% (n = 320,000); further: potency means the concentration at half of the fitted maximal effect; on the % scale 0 is the no-effect control and ±100 the full control effect
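Two-generation exposure (96 h) targets delayed-death phenotype. Reporter parasites carrying integrated firefly luciferase, in red cells at 2% hematocrit and 0.05% parasitemia final, kept at 37 C, 5% CO2; luminescence loss indicates inhibition.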
Pf growth 48h = Primary qHTS for delayed death inhibitors of the malarial parasite plastid, 48 hour incubation; P. falciparum luciferase growth in erythrocytes, 48 h; actives 5.9% (n = 310,000); AID 504832, 2011; Potency, µM (top dose mostly 28.7 µM), for the others: at the top dose activity change, negative = inhibition, most hits filed as inhibitors; further: potency means the concentration at half of the fitted maximal effect; on the % scale 0 is the no-effect control and ±100 the full control effect
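Luciferase-expressing parasites in RBCs, 2% Hct / 0.1% parasitemia final; RPMI 1640 + 0.5% Albumax; 37 C, 5% CO2, one generation; luminescence read-out, lower signal = inhibition.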
Shiga toxin inh = A qHTS for Small Molecule Inhibitors of Shiga Toxin; Vero cells, Shiga toxin protein synthesis inhibition reporter; inhibition, % at 38.7 µM; actives 9.2% (n = 290,000); in the data active means inhibition mostly above about 28%, no sharp cut-off; inactive means mostly below about 43%; further: 0% is about no effect
LmPK inhibitor = qHTS Assay for Inhibitors of Leishmania Mexicana Pyruvate Kinase (LmPK); Q27686; purified LmPK, Kinase-Glo ATP luminescence, 1 h; Potency, µM (series often up to 57.5 µM), for inactives: at the top dose activity change, negative = inhibition, hits mostly inhibitors; actives 0.37% (n = 290,000); AID 1721, 2009; further: potency means the concentration at half of the fitted maximal effect; on the % scale 0 is the no-effect control and ±100 the full control effect
Target sequence (Q27686 whole entry, looked up): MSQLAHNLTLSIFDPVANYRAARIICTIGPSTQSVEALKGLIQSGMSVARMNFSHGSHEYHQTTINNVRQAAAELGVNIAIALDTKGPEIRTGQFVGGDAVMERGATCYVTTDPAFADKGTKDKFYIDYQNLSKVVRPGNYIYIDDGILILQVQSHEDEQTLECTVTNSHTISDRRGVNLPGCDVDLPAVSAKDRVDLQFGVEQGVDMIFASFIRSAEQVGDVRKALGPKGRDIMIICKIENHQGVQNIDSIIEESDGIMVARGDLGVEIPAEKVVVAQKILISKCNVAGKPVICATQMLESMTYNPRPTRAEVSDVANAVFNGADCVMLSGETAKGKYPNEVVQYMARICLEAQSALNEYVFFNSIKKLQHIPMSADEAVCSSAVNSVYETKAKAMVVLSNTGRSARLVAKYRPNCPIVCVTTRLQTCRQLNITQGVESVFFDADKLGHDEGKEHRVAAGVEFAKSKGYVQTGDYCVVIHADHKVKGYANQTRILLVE
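qHTS format; LmPK 0.1 nM; substrates PEP 0.5 mM and ADP 0.1 mM. One-hour room-temperature incubation, then coupled luciferase luminescence; 0.5 nM enzyme wells mark activation.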
* hit, by the source's call; u = inconclusive; x = not tested or not shown; ! = a repeat was not active. Sampled rows, rich in hits. Any-hit rate of the full collection: about 22%. Unless noted, the call rests on the fitted dose curve; in most records, active means well fitted inhibition curve with a large enough effect; inconclusive means small, poorly fitted or top-dose-only effect, or another doubt; inactive means no such curve, though single readings can be large or run the other way.

SMILES | CHX counter | Pf growth 96h | Pf growth 48h | Shiga toxin inh | LmPK inhibitor
CCCCC(CC)CN=C(N)NC(N)=NCCCCCCN=C(N)NC(N)=NCC(CC)CCCC (stereo not given) | x | 0.066µM*! | 0.23µM* | x | x
COc1ccc(C(=O)N2CCCC(Nc3ccc(C)c(C)c3)C2)cc1F (stereo not given) | 30* | u | -3% | 47 | 2%
CCc1ccc(CCC(=O)Nc2ccc(C)c(C)c2)o1 | 40* | 5% | 27% | 58* | 3%
CCOC(=O)Nc1ccc2nc3n(c(=O)c2c1)CCCCC3 | 31* | 0% | 34% | 45* | 0%
CC(=O)n1nc(-c2ccccc2)nc1NCc1cccs1 | 25* | u | 24% | 30 | 1%
CC(=O)c1c(C)[nH]c(C(=O)Nc2ccc(Cl)c(S(=O)(=O)N3CCOCC3)c2)c1C | 0 | 4.1µM* | 4.1µM* | -6 | 4%
COc1ccc(N(CC(=O)NN=C2CCN(C)CC2)S(=O)(=O)c2ccc(NC(C)=O)cc2)cc1 | -4 | u | -7% | -2 | -1%
CC(=O)Nc1ccc(N=C(C2=C(O)c3ccccc3C2=O)c2ccccc2)cc1 | 44* | u | -23% | 63* | 1%
C/C(=N\NC(=O)c1c(Br)c(C)nn1C)c1ccc(NC(=O)c2ccoc2C)cc1 | 44* | -10% | 17% | 40* | -9%
C[C@H](NC(c1cccc2nc(O)c(O)nc12)P(=O)(O)O)c1ccc(Br)cc1 (stereo not given in full) | -4 | x | x | -8 | x
COc1ccc(Nc2nnc(C)c(=O)[nH]2)c(OC)c1 | -1 | 27% | -7% | -9 | -3%
O=C(CSc1nc(CCC2CCCC2)nc2ccccc12)NCc1ccc2c(c1)OCO2 | 0 | u | -19% | -4 | -6%
Oc1ccc(Br)cc1/C=N/Nc1ncc(-c2ccccc2)cn1 | -3 | u | u | -17 | 4%
CCOc1ccc(C(C(=O)NCC2CCCO2)N(Cc2cccs2)C(=O)c2snc(C(N)=O)c2N)cc1 (stereo not given) | -2 | u | 13µM* | -9 | -4%
N#C/C(=C\c1cccnc1)C(=O)Nc1ccc(O)cc1F | -4 | 3% | 1% | -4 | 3%
Cc1ccc(C(C)C)c(Oc2cnccn2)c1 | -6 | 34% | 3% | -2 | -2%
Cc1cc(C)cc(OCC(=O)Nc2cc(C)on2)c1 | -2 | 276% | 39% | -7 | 4%
Cc1cc(NCc2ccccn2)n2nc(C)c(-c3ccccc3)c2n1 | 7 | 2.1µM* | 1.7µM* | 9 | 6%
O=[N+]([O-])c1cc(S(=O)(=O)C(F)(F)F)ccc1NCC1CCCO1 (stereo not given) | 12 | 6% | 20% | 32* | 9%
CC(Sc1nnc(Nc2ccccc2)s1)C(=O)Nc1nc(-c2ccccc2)cs1 (stereo not given) | 16 | u | u | 46 | -1%
Cc1cc(C)c(C#N)c(N2CCOCC2)n1 | 3 | u | 15% | 7 | 3%
COc1ccc(NC(=O)/C(C#N)=C/c2ccc(OCCN3CCOCC3)c(OC)c2)c(OC)c1 | -2 | 13µM* | -6% | 12 | -6%
O=C(O)Cn1nnc2ccccc21 | -1 | 18% | 7% | 28 | -8%
Cc1cc(C)c(C(=O)COc2cccnc2[N+](=O)[O-])cc1C | 5 | x | 6% | -11 | 11%
CCCCCCSc1cc(-c2nc3ccc(Cl)cn3c2NCCCC)ccc1OC | x | -6% | u | x | x
SMILES | CHX counter | Pf growth 96h | Pf growth 48h | Shiga toxin inh | LmPK inhibitor
Cc1ccc(-n2nc3ccc(N)cc3n2)cc1Cl | 32* | 4.1µM* | 89% | 67* | 4%
Cc1cccc(C(=O)Nc2nnc(S(=O)(=O)N3CCC(C)CC3)s2)c1 | -9 | u | 12% | -2 | -7%
CCc1nc(C)ccc1OC(=O)C12CC3CC(CC(C3)C1)C2 | -2 | 0.59µM* | -12% | 2 | 1%
O=C1NC(c2ccc(Br)cc2)=N/C1=C/c1ccco1 | 41* | u | 89% | 63* | -3%
CN(C)c1ncc(/C=C2/C(=O)NC(=S)N(C3CCCCC3)C2=O)cn1 | -2 | 12% | 9% | 12 | 1%
CCC(C)NC(=O)Cn1c(COc2ccc(Cl)cc2Cl)nc2ccccc21 (stereo not given) | 33* | 156% | 149% | 39* | 0%
COc1ccc(-n2nc([N+](=O)[O-])c(=NCCCN3CCCC3=O)n2O)cc1 | 17 | 5% | 34% | 21 | 3%
Cc1ccc(-c2csc(N3CCC[C@@H]3C(=O)NCCn3c(C(F)(F)F)nc4ccccc43)n2)cc1 | 7 | 2.3µM* | u | 17 | 0%
O=C1c2ccccc2C(Nc2ccccc2)N1c1cccnc1 (stereo not given) | -4 | u | x | -11 | 1%
CCO[C@@H]1OC(C(=O)NCc2ccccc2)=C[C@H](c2ccc(C(F)(F)F)cc2)[C@H]1CCCO | -1 | 8.3µM* | 4.7µM* | -5 | 5%
CCOc1ccc(C(Nc2ccc(C)cc2)P2(=O)OCCC(C)O2)cc1 (stereo not given) | -3 | -6% | x | -2 | 8%
Cc1cc(Cl)ccc1OCCCC(=O)N1CCOCC1 | 37* | x | 40% | 71* | 0%
CCOC(=O)C1(CCCc2ccccc2)CCN(C(=O)c2cc(C)nn2CC)CC1 | -1 | u | u | -12 | 9%
O=C(NC1CCN(Cc2ccccc2)CC1)c1ccccc1OCc1ccccc1Cl | -2 | u | u | -16 | 5%
O=C(CCCOc1ccccc1)NCCc1nc2ccccc2[nH]1 | -2 | -26% | 20% | -8 | 2%
CCOC(=O)C1=NNC2(c3ccc(C)cc3)C(=O)N(c3ccc(Cl)cc3)C(=O)C12 (stereo not given) | -4 | -24% | 5% | -5 | -2%
Cc1cc(C)cc(NCc2cc(=O)oc3cc(-c4ccccc4)c(O)cc23)c1 | -1 | 2.3µM* | 4.7µM* | -17 | 3%
CC(C)c1ccc(NC(=S)N2CCN(C)CC2)cc1 | 37* | 141% | 65% | 37* | -2%
COc1ccccc1C(=O)Nn1cnc2ccccc2c1=O | 24* | -9% | 74% | 49* | -3%
O=c1cc(CSc2nc3ccccc3[nH]2)c2ccccc2[nH]1 | 28* | -10% | x | 53* | 0%
Nc1ccccc1NC(=O)CCn1c(=S)[nH]c2ccccc2c1=O | 10 | u | -15% | -1 | 4%
O=S(=O)(Cc1ccccc1)NCCc1cccc(Cl)c1 | -2 | 3.3µM* | -19% | 25 | 1%

Bioassay records as filed in PubChem.
